# Screening results from PubChem.
# BAZ2B inh – BAZ2B (human) inhibition; AlphaScreen BAZ2B-H3K14Ac peptide displacement; Q9UIF8; 360,000 tested, 4.4% active; Potency, µM (series often up to 114 µM), inactives show at the top dose activity change, negative = inhibition, hits mostly inhibitors; note: potency is the fitted concentration of half-maximal effect; % is set by controls: 0 for no effect and ±100 for the full control effect; nearly all actives have a fitted effect of over 60% in size
# Target sequence (Q9UIF8 whole entry, looked up): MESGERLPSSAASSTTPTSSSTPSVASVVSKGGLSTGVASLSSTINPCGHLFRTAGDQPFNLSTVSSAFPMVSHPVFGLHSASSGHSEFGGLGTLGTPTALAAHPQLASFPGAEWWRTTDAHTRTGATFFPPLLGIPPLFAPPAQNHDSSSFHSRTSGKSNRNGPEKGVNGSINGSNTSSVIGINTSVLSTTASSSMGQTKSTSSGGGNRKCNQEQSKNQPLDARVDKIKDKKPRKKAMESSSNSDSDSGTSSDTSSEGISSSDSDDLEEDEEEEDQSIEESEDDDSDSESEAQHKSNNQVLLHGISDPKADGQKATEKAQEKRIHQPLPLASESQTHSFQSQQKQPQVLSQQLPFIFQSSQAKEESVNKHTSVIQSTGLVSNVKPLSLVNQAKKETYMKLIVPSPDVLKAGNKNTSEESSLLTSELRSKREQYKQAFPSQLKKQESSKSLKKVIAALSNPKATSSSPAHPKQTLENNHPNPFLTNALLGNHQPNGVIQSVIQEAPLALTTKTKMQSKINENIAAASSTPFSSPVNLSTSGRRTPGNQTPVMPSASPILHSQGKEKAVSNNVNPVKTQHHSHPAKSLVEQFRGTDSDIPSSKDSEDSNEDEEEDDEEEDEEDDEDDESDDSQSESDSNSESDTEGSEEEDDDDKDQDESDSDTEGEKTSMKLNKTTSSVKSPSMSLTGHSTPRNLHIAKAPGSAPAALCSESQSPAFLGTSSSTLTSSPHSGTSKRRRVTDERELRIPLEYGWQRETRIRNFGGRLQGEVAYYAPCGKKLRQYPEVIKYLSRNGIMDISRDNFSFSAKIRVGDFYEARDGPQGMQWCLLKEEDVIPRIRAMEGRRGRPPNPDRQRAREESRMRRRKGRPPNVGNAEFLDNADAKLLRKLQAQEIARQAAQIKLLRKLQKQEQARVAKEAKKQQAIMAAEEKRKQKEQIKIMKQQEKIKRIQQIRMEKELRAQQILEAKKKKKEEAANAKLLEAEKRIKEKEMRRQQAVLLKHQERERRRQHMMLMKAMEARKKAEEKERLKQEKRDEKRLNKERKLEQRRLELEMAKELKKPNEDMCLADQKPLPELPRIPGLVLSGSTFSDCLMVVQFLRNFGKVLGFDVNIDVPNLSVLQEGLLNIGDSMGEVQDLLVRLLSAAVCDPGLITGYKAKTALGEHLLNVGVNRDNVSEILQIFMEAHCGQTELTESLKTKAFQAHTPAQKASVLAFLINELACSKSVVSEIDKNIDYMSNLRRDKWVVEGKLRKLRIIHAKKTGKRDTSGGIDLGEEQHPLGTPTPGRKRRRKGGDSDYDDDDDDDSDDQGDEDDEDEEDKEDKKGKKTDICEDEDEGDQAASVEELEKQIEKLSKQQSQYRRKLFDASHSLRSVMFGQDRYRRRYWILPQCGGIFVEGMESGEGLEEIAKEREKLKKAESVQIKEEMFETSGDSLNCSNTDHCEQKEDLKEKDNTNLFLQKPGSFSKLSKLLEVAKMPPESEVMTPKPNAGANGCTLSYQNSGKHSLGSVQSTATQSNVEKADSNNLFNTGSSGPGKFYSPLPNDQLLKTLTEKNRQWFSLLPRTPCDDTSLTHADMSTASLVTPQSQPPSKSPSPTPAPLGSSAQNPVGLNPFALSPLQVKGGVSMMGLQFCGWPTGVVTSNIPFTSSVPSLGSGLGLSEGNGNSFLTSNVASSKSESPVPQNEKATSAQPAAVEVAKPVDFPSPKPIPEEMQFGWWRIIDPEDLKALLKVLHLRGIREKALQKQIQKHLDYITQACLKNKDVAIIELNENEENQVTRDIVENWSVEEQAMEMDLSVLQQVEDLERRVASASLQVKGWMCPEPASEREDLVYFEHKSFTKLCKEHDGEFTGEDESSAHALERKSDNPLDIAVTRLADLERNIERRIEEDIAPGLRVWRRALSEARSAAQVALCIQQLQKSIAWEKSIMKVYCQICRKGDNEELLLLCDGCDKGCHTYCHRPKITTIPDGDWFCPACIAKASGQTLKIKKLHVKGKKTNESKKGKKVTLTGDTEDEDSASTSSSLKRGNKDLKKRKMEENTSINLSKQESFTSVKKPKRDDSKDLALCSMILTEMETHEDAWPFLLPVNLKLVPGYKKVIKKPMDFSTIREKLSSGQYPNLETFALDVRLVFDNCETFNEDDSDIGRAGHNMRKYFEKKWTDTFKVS
#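 AlphaScreen luminescence quantifies BAZ2B engagement of H3K14Ac peptide; the protein and biotinylated peptide are both at 50 nM final, buffer PBS pH 7.4 with 0.01% Tween-20, all steps at room temperature.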
# JMJD2A Tudor – JMJD2A Tudor domain (human) inhibition | AID 504339 | Potency, µM (top dose mostly 114 µM), for the others: top-dose activity change, negative = inhibition, actives largely listed as inhibitors | 390,000 tested, 4.4% active | AlphaScreen JMJD2A-Tudor / H3K4me3 peptide binding; note: potency is the fitted concentration of half-maximal effect; % is set by controls: 0 for no effect and ±100 for the full control effect; nearly all actives have a fitted effect of over 50% in size
# PI5P4Ka inh – PI5P4K alpha (human) kinase inhibition | P48426 | PI5P4Kalpha enzyme, ADP-Glo luminescence, 60 min; active compounds read low | max response, % | 330,000 tested, 1.2% active | AID 652105; active = max response of -50% or lower; inconclusive = between -30% and -50%; inactive = -30% or higher; note: value at the top dose of about 77 µM; % is set by controls: 0 for no effect and ±100 for the full control effect
#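 PI5P4Kalpha ADP-Glo assay; 5 microM ATP final; 60 min RT reaction; HEPES pH 7.4/EGTA/CHAPS, 5% DMSO; controls lacking substrate or enzyme; luminescent end-point.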
# HP1b chromo inh – blocks HP1-beta chromodomain binding to methylated histone tails. P83916. AlphaScreen HP1-beta / biotin-H3K9me3 peptide binding. Potency, µM (highest dose often 114 µM), for inactives: top-dose activity change, negative = inhibition, usual class: inhibitors. 390,000 tested, 0.56% active. AID 540317; note: potency is the fitted concentration of half-maximal effect; nearly all actives have a fitted effect of over 70% in size
#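 AlphaScreen: HP1-beta (50 nM) preformed 30 min with biotin-H3(1-18)K9me3 peptide (50 nM) in PBS pH 7.4, 0.01% Tween-20. Compound added for 30 min at RT, then streptavidin donor/nickel chelate acceptor beads (10 ug/mL) for 30 min.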
# G9a inh – G9a (human) methyltransferase inhibition | Q96KQ7 | G9a H3K9 monomethylation, AlphaScreen, 2 h | Potency, µM (highest dose often 102 µM), inactives show at the top dose activity, negative = inhibition, usual class: inhibitors | 350,000 tested, 8.8% active | AID 504332; note: potency is the fitted concentration of half-maximal effect; % is set by controls: 0 for no effect and ±100 for the full control effect; nearly all actives have a fitted effect of over 75% in size
#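 Enzyme 20 nM + cpd, 15 min RT; add b-H3K9 pep 500 nM / SAM 20 uM; 2 h RT; anti-H3K9me1 Ab 0.5 ug/mL + SA donor / anti-rabbit acceptor beads 20 ug/mL each, 10 min; AlphaScreen read.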
# PLK1 PBD inh – inhibitors of human PLK1 polo-box domain binding; P53350; Potency, µM, inactives show max response, negative = inhibition, hits mostly inhibitors; 360,000 tested, 2.8% active; Plk1 PBD binding of FITC phosphopeptide, fluorescence polarization; note: potency is the fitted concentration of half-maximal effect; series mostly up to about 57 µM; % is set by controls: 0 for no effect and ±100 for the full control effect; nearly all actives have a fitted effect of over 65% in size
# * = called active by the depositor; ? = inconclusive; . = no result given; ! = not active in a repeat; [ ] = dose if it differs, or a comment. Hits are enriched below; roughly 12% of the tested compounds scored in any of these assays. Unless noted, calls come from the whole dose curve; as a rule, active = well fitted curve in the direction sought with a large enough effect; inconclusive = small, poorly fitted or top-dose-only effect, or another doubt; inactive = no such curve, though single readings can be large; an effect the other way counts as inactive or inconclusive.
SMILES,BAZ2B inh,JMJD2A Tudor,PI5P4Ka inh,HP1b chromo inh,G9a inh,PLK1 PBD inh
CC1CCCCN1S(=O)(=O)c1ccc2c(c1)oc(=O)n2CC(=O)Nc1ccc(Cl)cc1 (stereo not drawn),0%,-14%,.,35%,-21%[59 µM],.
Cc1ccc(-n2c(-c3cc(-c4ccco4)[nH]n3)n[nH]c2=S)c(Br)c1,?,-23%,-12,-3%,5.6µM*,-7%
CC1(C)C2CC[C@]1(C)[C@@H](O)C2,.,.,.,.,3%[12.7 µM],.
COc1ccc(NC(=O)c2ccc(=O)oc2)cc1,-4%,-22%,.,36%,50µM*,-8%
Cc1cccc(NC(=O)c2ccc(OCc3c(C)noc3C)cc2)n1,6%,-6%,5,20%,2%[12.7 µM],-8%
COc1ccccc1NCCC(=O)OCC(=O)NC1CCCCC1,-29%,-8%,-2,14%,3.5µM*,3%
CN(C)c1ccc(S(=O)(=O)NCC(=O)N2CCN(S(=O)(=O)c3cccc(F)c3)CC2)cc1[N+](=O)[O-],.,-34%,4,10%,.,-30%
COc1cc2cc(C(c3nnnn3C3CCCC3)N3CCc4ccccc43)c(=O)[nH]c2cc1OC (stereo not drawn),-11%,-11%,0,26%,45µM*,-11%
COCCCn1cc(CN2CC(N3CCSCC3)CS2(=O)=O)nn1 (stereo not drawn),.,.,-1,.,.,-16%
Cc1ccc(C(=O)N/N=C/c2nc3ccccc3n2C)cc1,?,63µM*,.,47%,33%[12.7 µM],-14%
O=C(Nc1cccc(Cl)c1)N1CCOCC1,-7%,-11%,-1,15%,7%,5%
Cc1cccc(-c2nc(C#N)c(N3CCC(C)CC3)o2)c1,11%,1%,6,53%,-2%,-6%
O=C(CNS(=O)(=O)c1ccc(Br)cc1)OCc1cc(=O)n2cc(Br)ccc2n1,-38%,.,.,.,-11%[59 µM],.
CCN(CC)CCNC(=O)C(=O)NCC(c1ccc2c(c1)OCO2)N1CCOCC1 (stereo not drawn),3%,-8%,.,11%[57 µM],7%[59 µM],.
Cc1cc(CN(C)C(=O)C2CCC(=O)N(CCc3cccc(F)c3)C2)on1 (stereo not drawn),0%,-7%,1,48%,55%,-1%
O=C(C1=C(O)C(=O)N(c2ncccn2)C1c1ccc(Cl)cc1)c1ccco1 (stereo not drawn),71µM*,-22%,-14,18%,.,-8%
Fc1ccc(C2=NC(c3cccc(C(F)(F)F)c3)=Nc3ccccc3N2)cc1,-21%,-24%,.,21%,-3%[59 µM],.
CCOc1ccc(NC(=O)c2c(NCc3cccs3)sc3c2CCC(C)C3)cc1 (stereo not drawn),-38%,?,.,26%,?,.
COC(=O)c1sc2cccc(F)c2c1S(=O)(=O)NCc1ccc(Cl)cc1,-21%,-19%,.,16%,0%[59 µM],.
Cc1ccc(C(=O)CC(=O)c2ccccc2C)c(O)c1,7%,5%,13,20%,43%,47%
C/C(=N\NC(=O)CCCNc1ccccc1)c1ccncc1,-19%,-17%,10,4%,?,1%
COc1cccc(NC2=Nc3cccc4cccc2c34)c1,40µM*,45µM*,10,-36%,?,13%
CCC(OC(=O)c1cccs1)C(=O)NCc1ccc2c(c1)OCO2 (stereo not drawn),-5%,100µM*,0,11%,14%[12.7 µM],-1%
CC(=O)c1cnc2nc(SCc3ccc(Cl)cc3)nn2c1C,10%,-5%,3,59%,20%,-8%
O=S(=O)(c1ccccc1)c1nc(-c2cccs2)oc1NCC1CCCO1 (stereo not drawn),-5%,?,-13,24%,32µM*,-12%
SMILES,BAZ2B inh,JMJD2A Tudor,PI5P4Ka inh,HP1b chromo inh,G9a inh,PLK1 PBD inh
Cc1ccc(C)c(C(=O)CN2C(=O)NC3(CCCCCC3)C2=O)c1,8%,1%,0,35%,-4%,-6%
COc1ccc(N2C(=NC(=O)C3CCCCC3)SC3CS(=O)(=O)CC32)cc1 (stereo not drawn),-2%[57.1 µM],-3%,-3,33%,16%,2%
Fc1ccc(-n2c(-c3ccc4c(c3)OCO4)n[nH]c2=S)cc1Cl,-27%,-20%[57.1 µM],-12,6%,1.4µM*,-14%
Cc1cccc(NC(=O)CSCC(=O)OCc2ccccn2)c1,-1%,?,4,5%,-31%,-19%
Cc1ccc(S(=O)(=O)NCCc2nnc3ccc(SCC(=O)Nc4ccc(OC(F)(F)F)cc4)nn23)cc1,-1%,-3%,.,33%,-3%[59 µM],.
N#Cc1c(N)oc(-c2ccc3c(c2)OCO3)c1-c1ccc2c(c1)OCO2,?,-32%,?,2%,50µM*,-16%
CCOC(=O)CSc1nc2c(sc3ccccc32)c(=O)n1Cc1ccc(OC)cc1,3%,-8%,.,22%,9%[59 µM],.
CC(=O)N1c2ccc(S(=O)(=O)NCC3CCC(C(=O)N4CCCC(C)C4)CC3)cc2CC1C (stereo not drawn),-32%,?,-25,9%,62%,21µM*
CC(Sc1nc(N)cc(=O)[nH]1)C(=O)Nc1nc2c(s1)CCCC2 (stereo not drawn),?,-9%,-2,13%,?,-8%
COc1ccc(N2CCN(C(=O)CCc3c(C)nn(-c4ccc(N5CCCC5)nn4)c3C)CC2)cc1,?,-26%,.,24%,-1%[59 µM],.
Cn1c(N)c(C(=O)CSc2ncn[nH]2)c(=O)n(C)c1=O,3%,-2%,-2,29%,1%,-10%
CC(C)C(=O)c1cn(CC(=O)NCc2ccc3c(c2)OCO3)c2ccccc12,10%,1%[11.4 µM],0,-17%,2%[59 µM],24µM*
COc1ccc(OC)c2sc(N3CCN(C(=O)c4ccc([N+](=O)[O-])s4)CC3)nc12,?,?,0,-11%,35µM*,-6%
C=CCn1c(SCc2ccccc2F)nc2cc(C(=O)O)ccc2c1=O,?,-3%,-74*,16%,-43%,-8%
O=C(NCCCN1CCOCC1)c1ccc2c(=O)n(Cc3ccccc3)c(=S)[nH]c2c1,-26%,-10%,-2,39%,50µM*,4%
CN(C(Cc1ccc(OS(=O)(=O)c2cccc3cnccc23)cc1)C(=O)N1CCN(c2ccccc2)CC1)S(=O)(=O)c1cccc2cnccc12 (stereo not drawn),.,.,.,.,16µM*!,.
COc1ccc(-n2nc([N+](=O)[O-])c(=NCc3cccnc3)n2O)cc1,-9%,-15%,6,21%,18%[59 µM],-7%
O=C1CN(C(=O)COC(=O)/C=C/c2ccco2)c2ccccc2N1,?,-12%,-11,1%,45µM*,9%
Cc1oc2c(c1C(=O)Nc1cccc3ccccc13)CCCC2,-2%,?,?,?,2%[59 µM],3µM*
Cc1ccc(N=Nc2c(N)n[nH]c2N)cc1,?,?,2,-2%,35µM*,-10%
CCOc1ccc(CCNC(=O)c2nccnc2C(=O)O)cc1OCC,?,-2%,0,20%,50µM*,1%
CSc1nnc(CCNS(=O)(=O)c2ccc(Br)cc2)n1C,2%,10%,-6,42%,-17%,-8%
Cc1cc(NCc2ccncc2)ccc1Br,50µM*,18µM*,1,?,.,1%
